In PubChem BioAssay (NCI):
Compounds without any hit were thinned out: in the full panel of roughly 83,000, 20% have a hit.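 Assay: single dose, 48 h. Readout: percent growth (0 = no net growth; negative = cell death). Active: <10.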 Unmarked numbers belong to inactive results. Active and inactive are the calls of the source.

These compounds were tested on MCF7 breast (assay: NCI-60 one-dose screen, 48 h (100 = growth as untreated, 0 = no growth, -100 = all killed)). Details: 10 µM unless noted.

| Structure (SMILES) | growth |
| --- | --- |
| O=C(CCSc1nnc2n(Cc3ccccc3)c(=O)c3c4c(sc3n12)CCCC4)N1CCN(c2ccccc2)CC1 | 98.4% |
| Cc1nc2c(c(=O)[nH]1)C(c1ccccc1)c1ccc3ccccc3c1O2 (stereo not drawn) | 11.4% |
| CC(=O)OC(c1ccccc1)C1CCOC1=O (stereo not drawn) | 102% |
| COc1cccc(/C=C/C(=O)c2cc3c(N)c(C(=O)Nc4cccc5ccccc45)sc3nc2C)c1 | 13.4% |
| Cc1cc2c(cc1C)N(C(=O)CCl)CC(=O)N2 | 19.6% |
| CC1(C)OB(O)c2cc(-c3nc4ccc5[nH]ncc5c4c4c3CCCC4)ccc21 | 44.1% |
| CCN1C(=O)N(CC)C2C1NN=c1s/c(=C\c3ccc(C(F)(F)F)cc3)c(=O)n12 (stereo not drawn) | 15.9% |
| COCCn1cc(-c2csc(-c3c[nH]c4ccc(Br)cc34)n2)c2cccnc21 | 12% |
| O=C1/C=C/[C@@H](O)[C@@H]2C[C@@H](O)C[C@H]2/C=C/CCC[C@H](CCO)O1 | -17.1% (active) |
| O=C(/C=C(O)/C=C/c1cccc2[nH]ccc12)/C=C/c1cccc2[nH]ccc12 | 16.5% |
| CCn1c(-c2cc3c([nH]c4ccccc43)c(-c3cccc(O)c3)n2)n[nH]c1=S | 32.6% |
| CC1=C(C(=O)Nc2nc(-c3ccc(Cl)cc3)cs2)[C@H](c2ccc(O)cc2)NC(=O)N1 | 101% |
| CCCCCCCCCCCCCCCCCC1=NC(C)(C)CN1CC(C)O (stereo not drawn) | 42.4% |
| CCCCCCCC/C=C\CCCCCCCCOc1ccc(CC(=O)NCC[N+]2(C)CCOCC2)cc1 | 81.7% |
| CNC(=O)c1ccccc1Nc1nc(Nc2cc(OC)c(OC)c(OC)c2)ncc1Br | 1.48% (active) |
| O=C(Nc1ccc(Br)cc1)C1=NCCCCN1 | 81% |
| N#Cc1nc(-c2ccccc2)oc1S(=O)(=O)N1CCN(c2ccc(F)cc2)CC1 | 38.5% |
| C=Cc1cnc(Nc2ccc(OC)cc2)nc1NCCCNC(=O)C1CCC1 | 53.6% |
| CN1CCN(Cc2ccc(NC(=O)c3cncc(C#Cc4cnc(N)c5ncccc45)c3)cc2C(F)(F)F)CC1 | -74.2% (active) |
| CN1CCN(Cc2ccc(NC(=O)c3cncc(C#Cc4cnc(N)c5ccc(F)cc45)c3)cc2C(F)(F)F)CC1 | 13.2% |

| Structure (SMILES) | growth |
| --- | --- |
| O=C1Nc2ccccc2/C1=C\c1c[nH]c2ccc(Br)cc12 | 29.5% |
| NC(=O)c1c(NC(=O)c2cccs2)sc2c1CCC(=O)C2 | 45.1% |
| O=c1nc(-c2ccccc2)c2cc(-c3ccc(C(F)(F)F)nc3)ccc2[nH]1 | 86.8% |
| O=C1C(Nc2ccccn2)=C(I)C(=O)c2ncccc21 | -58.7% (active) |
| Cc1ccc(-c2csc(NC(=O)c3ccccc3CN3C(=O)c4ccccc4C3=O)n2)cc1 | 94.3% |
| COC(=O)CC[C@@H]1O[C@@H](c2ccc(F)cc2)[C@@H](O)[C@H]1O | 96% |
| O=c1cc(-c2ccccc2)[nH]c2ncc(-c3ccc(F)cc3)n12 | 57.8% |
| Oc1c(CN2CCOCC2)cc(COCc2ccccc2)c2cccnc12 | 9.26% (active) |
| CCS/C(Nc1ccccc1)=C(\C#N)C(=O)Nc1ccc(OC)cc1 | 19% |
| COc1cc(NC(=O)c2cncnc2Nc2ccc3c(ccn3Cc3ccccn3)c2)cc(OC)c1 | 31.2% |
| OCCNCCNC(Cc1ccc(Cl)cc1)c1ccccc1 (stereo not drawn) | 85.1% |
| N#Cc1cccc(C2C3=C(COC3=O)N(CCO)c3cc4c(cc32)OCO4)c1 (stereo not drawn) | 22.4% |
| CN(Cc1ccccc1)c1nc(Cl)c(C2CC(c3ccccc3)=NN2c2ccccc2)s1 (stereo not drawn) | 82.4% |
| C=C1C(=O)O[C@H]2[C@H]1CC/C(CNC(=O)c1c[nH]c3ccc(F)cc13)=C\CC[C@@]1(C)O[C@@H]21 | -26.3% (active) |
| COc1cc(/C=N/Nc2ccc(Br)cc2)cc(OC)c1OC | 51% |
| CCOC(=O)c1c(C)nc2c(c1N)/C(=C/c1ccc(OC)cc1)C(=O)N2Cc1ccccc1 | 22.8% |
| Cn1c(=O)c2[nH]c(SCC(=O)Nc3ccc(C(=O)/C=C/c4ccccc4Cl)cc3)nc2n(C)c1=O | 69.4% |
| CCN(CC)CCCOc1ccc2ncnc(Nc3ccc(Oc4cccc(C(F)(F)F)c4)c(Cl)c3)c2c1 | -45.2% (active) |
| Nc1nc(N)c2c(n1)NC(c1ccc(Cl)cc1)C1CCc3ccccc3C1=N2 (stereo not drawn) | 24.8% |

What follows are compounds tested on HCT-116 colon in the same assay as above. Details: 10 µM unless noted.

| Structure (SMILES) | growth |
| --- | --- |
| O=C(CCSc1nnc2n(Cc3ccccc3)c(=O)c3c4c(sc3n12)CCCC4)N1CCN(c2ccccc2)CC1 | 100% |
| Cc1nc2c(c(=O)[nH]1)C(c1ccccc1)c1ccc3ccccc3c1O2 (stereo not drawn) | 21.3% |
| CC(=O)OC(c1ccccc1)C1CCOC1=O (stereo not drawn) | 101% |
| COc1cccc(/C=C/C(=O)c2cc3c(N)c(C(=O)Nc4cccc5ccccc45)sc3nc2C)c1 | 12.2% |
| Cc1cc2c(cc1C)N(C(=O)CCl)CC(=O)N2 | -10.9% (active) |
| CC1(C)OB(O)c2cc(-c3nc4ccc5[nH]ncc5c4c4c3CCCC4)ccc21 | 22.7% |
| CCN1C(=O)N(CC)C2C1NN=c1s/c(=C\c3ccc(C(F)(F)F)cc3)c(=O)n12 (stereo not drawn) | 9.6% (active) |
| COCCn1cc(-c2csc(-c3c[nH]c4ccc(Br)cc34)n2)c2cccnc21 | 24.2% |
| O=C1/C=C/[C@@H](O)[C@@H]2C[C@@H](O)C[C@H]2/C=C/CCC[C@H](CCO)O1 | -62.5% (active) |
| O=C(/C=C(O)/C=C/c1cccc2[nH]ccc12)/C=C/c1cccc2[nH]ccc12 | 46.3% |
| CCn1c(-c2cc3c([nH]c4ccccc43)c(-c3cccc(O)c3)n2)n[nH]c1=S | 48.2% |
| CC1=C(C(=O)Nc2nc(-c3ccc(Cl)cc3)cs2)[C@H](c2ccc(O)cc2)NC(=O)N1 | 95.4% |
| CCCCCCCCCCCCCCCCCC1=NC(C)(C)CN1CC(C)O (stereo not drawn) | 7.84% (active) |
| CCCCCCCC/C=C\CCCCCCCCOc1ccc(CC(=O)NCC[N+]2(C)CCOCC2)cc1 | 73.8% |
| CNC(=O)c1ccccc1Nc1nc(Nc2cc(OC)c(OC)c(OC)c2)ncc1Br | 1.45% (active) |
| O=C(Nc1ccc(Br)cc1)C1=NCCCCN1 | 80.2% |
| N#Cc1nc(-c2ccccc2)oc1S(=O)(=O)N1CCN(c2ccc(F)cc2)CC1 | 52.8% |
| C=Cc1cnc(Nc2ccc(OC)cc2)nc1NCCCNC(=O)C1CCC1 | 21.5% |
| CN1CCN(Cc2ccc(NC(=O)c3cncc(C#Cc4cnc(N)c5ncccc45)c3)cc2C(F)(F)F)CC1 | -63.8% (active) |
| CN1CCN(Cc2ccc(NC(=O)c3cncc(C#Cc4cnc(N)c5ccc(F)cc45)c3)cc2C(F)(F)F)CC1 | -90.9% (active) |

| Structure (SMILES) | growth |
| --- | --- |
| O=C1Nc2ccccc2/C1=C\c1c[nH]c2ccc(Br)cc12 | 85.8% |
| NC(=O)c1c(NC(=O)c2cccs2)sc2c1CCC(=O)C2 | 4.11% (active) |
| O=c1nc(-c2ccccc2)c2cc(-c3ccc(C(F)(F)F)nc3)ccc2[nH]1 | 92.4% |
| O=C1C(Nc2ccccn2)=C(I)C(=O)c2ncccc21 | -62.2% (active) |
| Cc1ccc(-c2csc(NC(=O)c3ccccc3CN3C(=O)c4ccccc4C3=O)n2)cc1 | 95.4% |
| COC(=O)CC[C@@H]1O[C@@H](c2ccc(F)cc2)[C@@H](O)[C@H]1O | 89.3% |
| O=c1cc(-c2ccccc2)[nH]c2ncc(-c3ccc(F)cc3)n12 | 51.3% |
| Oc1c(CN2CCOCC2)cc(COCc2ccccc2)c2cccnc12 | 21.6% |
| CCS/C(Nc1ccccc1)=C(\C#N)C(=O)Nc1ccc(OC)cc1 | 14.3% |
| COc1cc(NC(=O)c2cncnc2Nc2ccc3c(ccn3Cc3ccccn3)c2)cc(OC)c1 | 18.2% |
| OCCNCCNC(Cc1ccc(Cl)cc1)c1ccccc1 (stereo not drawn) | 75.7% |
| N#Cc1cccc(C2C3=C(COC3=O)N(CCO)c3cc4c(cc32)OCO4)c1 (stereo not drawn) | 17% |
| CN(Cc1ccccc1)c1nc(Cl)c(C2CC(c3ccccc3)=NN2c2ccccc2)s1 (stereo not drawn) | 77.7% |
| C=C1C(=O)O[C@H]2[C@H]1CC/C(CNC(=O)c1c[nH]c3ccc(F)cc13)=C\CC[C@@]1(C)O[C@@H]21 | -49.1% (active) |
| COc1cc(/C=N/Nc2ccc(Br)cc2)cc(OC)c1OC | 60.8% |
| CCOC(=O)c1c(C)nc2c(c1N)/C(=C/c1ccc(OC)cc1)C(=O)N2Cc1ccccc1 | 36.8% |
| Cn1c(=O)c2[nH]c(SCC(=O)Nc3ccc(C(=O)/C=C/c4ccccc4Cl)cc3)nc2n(C)c1=O | 58.5% |
| CCN(CC)CCCOc1ccc2ncnc(Nc3ccc(Oc4cccc(C(F)(F)F)c4)c(Cl)c3)c2c1 | -10.1% (active) |
| Nc1nc(N)c2c(n1)NC(c1ccc(Cl)cc1)C1CCc3ccccc3C1=N2 (stereo not drawn) | 31.8% |
